Out of some 24,000 compounds screened, about 180 (0.75%) were called active. The sample holds actives, similar compounds and a random draw of the others, so the mix is not that of the screen. No stated cut-off is given here; in the data, active means inhibition above about 30%; inconclusive means no clear call, values can overlap the other calls; inactive means below that.

The test deals with fMet-Leu-Phe receptor (Homo sapiens) (UniProt P21462). The experiment in a line: human FPR ligands by binding competition, primary screen, cell-based, FPRL1 counter-screen, flow cytometry (AID 440).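 Further: 0% = buffer wells and 100% = receptor blocker peptide wells.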 The conditions noted are these: FPR-expressing cells, fluorescent ligand binding, active compounds read high, concentration not given here. In general terms: Counterscreens check selectivity or assay interference.
Chain of fMet-Leu-Phe receptor (Homo sapiens) (P21462 whole entry, looked up): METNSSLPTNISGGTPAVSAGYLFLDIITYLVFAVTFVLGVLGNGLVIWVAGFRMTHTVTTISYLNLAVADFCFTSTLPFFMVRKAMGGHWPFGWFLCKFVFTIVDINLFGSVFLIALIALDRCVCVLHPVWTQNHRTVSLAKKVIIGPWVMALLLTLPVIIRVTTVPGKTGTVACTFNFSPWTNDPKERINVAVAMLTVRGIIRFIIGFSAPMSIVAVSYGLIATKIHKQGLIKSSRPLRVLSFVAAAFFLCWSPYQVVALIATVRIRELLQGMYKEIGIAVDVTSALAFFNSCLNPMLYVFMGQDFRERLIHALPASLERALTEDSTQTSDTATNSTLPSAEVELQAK
Regarding `Cc1ccc(C2CC(=O)NC(SCC(=O)OCc3ccccc3)=C2C#N)o1` (stereo unspecified), the inhibition was 0.1% (inactive).

Consider `COc1ccc(CNC(=O)C2CCN(S(=O)(=O)N3CCOCC3)CC2)cc1`, for which the inhibition was -0.9% (inactive).

Take `COc1c(F)c(F)c(C(=O)O)c(Nc2ccccc2C)c1F`: the inhibition was -4.8% (inactive).

For `O=C(CSc1nnc(Cn2cnc3ccccc32)o1)c1ccccc1`, the inhibition was 1.9% (inactive).

Take `CCN1CCN(Cc2c(O)ccc3c(=O)c(-c4ccc(OC)c(OC)c4)c(C(F)(F)F)oc23)CC1`: the inhibition is -8.1% (inactive).

As for `CCOC(=O)c1cc2cc(-c3c(C(=O)OCC)oc4cc(O)cc(O)c4c3=O)ccc2o1`, the inhibition is -2.3% (inactive).

As to `CC1(C)C(=O)Nc2ccccc2N1C(=O)COC(=O)Cn1cnc2ccccc2c1=O`, the inhibition was -1.5% (inactive).

`COc1ccc(-c2nc(CS(=O)CC(=O)NCc3cccnc3)c(C)o2)cc1OC` (stereo unspecified): the inhibition was 7.2% (inactive).

`Cn1c(=O)n(C)c2cc(CNc3ccc(N4CCOCC4)c(C(=O)O)c3)ccc21`: the inhibition was 0.5% (inactive).

As for `CCOC(=O)CSc1nc2c(c(=O)n(C)c(=O)n2C)n1Cc1ccccc1F`, the inhibition was 4.7% (inactive).

`O=C(NCCCN1CCN(C2CCCCC2)CC1)Nc1ccccc1C(F)(F)F`: the inhibition was 1.3% (inactive).

For `CCC(=O)N1CCN=C1SCc1ccc(F)cc1`, the inhibition was 0% (inactive).

On to `COc1cc(C2C(C(=O)Nc3ccc(F)cc3)=C(C)Nc3nc(CCCO)nn32)cc(OC)c1OC` (stereo unspecified), for which the inhibition is -4.8% (inactive).

With `Cc1cnc(C(=O)OCC(=O)Nc2ccc(Cl)cc2Cl)cn1`, the inhibition is -2.2% (inactive).

Turning to `Cc1ccc(C)c(N(CC(=O)NCc2ccco2)C(=O)CCC(=O)Nc2ccccn2)c1`, the inhibition is 19% (inactive).

With `CCOc1ccccc1C(=O)NCCCn1ccnc1`, the inhibition is -3.4% (inactive).

On to `O=C(CN1C(=O)C2C3C=CC(C3)C2C1=O)NCC1COc2ccccc2O1` (stereo unspecified), for which the inhibition was -0.7% (inactive).

For the compound `COc1cc(C2C(C(=O)Nc3ccccc3OC)=C(C)Nc3ncnn32)ccc1O` (stereo unspecified), the inhibition was -6.4% (inactive).

For the compound `COC(=O)c1ccc(CSc2ccccc2C)o1`, the inhibition is 0.5% (inactive).

Turning to `CN(C)S(=O)(=O)c1ccc(Oc2ccc(S(=O)(=O)N(C)C)cc2)cc1`, the inhibition is -1.8% (inactive).

`Cc1nn(C)c(C)c1S(=O)(=O)N1CCc2ccccc21`: the inhibition is 8.9% (inactive).

For `O=C(Nc1c2c(nn1-c1ccc(F)cc1)CS(=O)C2)C12CC3CC(CC(C3)C1)C2` (stereo unspecified), the inhibition was -5.4% (inactive).

For the compound `CCOC(=O)c1oc2c(CN3CCN(C)CC3)c(O)ccc2c(=O)c1-c1ccc(Br)cc1`, the inhibition was -5.9% (inactive).

Regarding `O=C(Nc1nccs1)C1CCCN1S(=O)(=O)c1cccc2cccnc12` (stereo unspecified), the inhibition was -4.6% (inactive).

Take `Cc1noc(C)c1S(=O)(=O)N(CC(=O)Nc1ccc2c(c1)OCCO2)c1ccc(C(C)C)cc1`: the inhibition is 0.9% (inactive).

Turning to `C/C(CC(O)(/C=N/O)c1ccccc1)=N\O` (stereo unspecified), the inhibition was 7.2% (inactive).

With `Cn1c(=O)cc(OCCCC(=O)N2CCN(c3ccccn3)CC2)c2ccccc21`, the inhibition was -0.8% (inactive).

`COCCCN1C(=O)C(=O)/C(=C(/O)c2ccc3c(c2)CC(C)O3)C1c1cccnc1` (stereo unspecified): the inhibition was 33.5% (active).

For the compound `COc1ccccc1CNC(=O)CCn1c(=O)sc2ccccc21`, the inhibition is 1.8% (inactive).

On to `C=CCn1c(SCC(=O)NC23CC4CC(CC(C4)C2)C3)nc(O)cc1=O`, for which the inhibition was 3.3% (inactive).

With `Cc1ccc2cccc(O)c2[n+]1[O-]`, the inhibition is 0.7% (inactive).

For `CCOc1cc2c(cc1OCC)C(C(=O)O)C(c1ccc(OC)c(O)c1)N(C)C2=O` (stereo unspecified), the inhibition is 12.3% (inactive).

Take `CCOC(=O)c1nnn(-c2nc(OC)nc(N(C)C)n2)c1-c1ccccc1`: the inhibition was -0.2% (inactive).

Turning to `COC(=O)CNS(=O)(=O)c1ccc(Cc2ccc(S(=O)(=O)NCC(=O)OC)cc2)cc1`, the inhibition was -3.3% (inactive).

For `Cn1c(C(=O)N2CCC(C(N)=O)CC2)cc2c(=O)n(C)c3ccccc3c21`, the inhibition is -1% (inactive).

For `CC(C)COC(=O)C1C2C=CC3(CN(C(C)c4ccc(Br)cc4)C(=O)C13)O2` (stereo unspecified), the inhibition was -6.6% (inactive).

For `COc1cc(C2C(C(=O)c3sc(C)nc3C)=C(O)C(=O)N2CCN(C)C)cc(OC)c1OC` (stereo unspecified), the inhibition is 3.4% (inactive).

As to `O=C(c1cccnc1NCc1ccccc1)N1CCOCC1`, the inhibition was -10.6% (inactive).

With `CCOc1cccc(-c2nnc3sc(COc4ccc(OC)cc4)nn23)c1`, the inhibition was -4.8% (inactive).

On to `O=C(CCSCCc1ccccn1)Nc1nccs1`, for which the inhibition is 2.6% (inactive).

Take `Cc1ccnc(N2C(=O)c3ccccc3C2Nc2ccc3c(c2)OCCO3)c1` (stereo unspecified): the inhibition was -0.2% (inactive).

Regarding `CCOc1ccc(OCC)c(NC(=O)CN(C)S(=O)(=O)c2cccc3nsnc23)c1`, the inhibition is -0.8% (inactive).

For the compound `CCn1ncc(C2=NOC(C(=O)Nc3ccccc3C(=O)OC)C2)c1C` (stereo unspecified), the inhibition was 5.9% (inactive).

Take `O=C(CN1CCN(S(=O)(=O)c2ccc(F)cc2)CC1)Nc1ccccc1F`: the inhibition was 5.7% (inactive).

Regarding `CCOc1ccc(N(CC(=O)NCc2ccc(OC)cc2)S(=O)(=O)c2c(C)noc2C)cc1`, the inhibition is -3.8% (inactive).

As to `COc1ccccc1C1/C(=C(/O)c2ccc(C)cc2)C(=O)C(=O)N1Cc1ccco1` (stereo unspecified), the inhibition is 4.3% (inactive).

Take `Cc1cc(C)nc(-n2nc(C)cc2NC(=O)c2ccc(Br)o2)n1`: the inhibition is -6.1% (inactive).

For the compound `CCCC(=O)Nc1nnc(CC(=O)OCC)s1`, the inhibition was 9.1% (inactive).

For `Cc1cc(N2C(=O)C(=O)/C(=C(/O)c3ccccc3)C2c2cccc(Br)c2)no1` (stereo unspecified), the inhibition is -1.3% (inactive).

With `O=C(Nc1ccccc1)N(Cc1cccnc1)Cc1ccco1`, the inhibition was 4.3% (inactive).

Turning to `OCc1n[nH]c(CO)n1`, the inhibition is 1.3% (inactive).

`C=CCN(CC=C)C(=O)CN1C(=O)c2ccccc2C1=O`: the inhibition is 13.3% (inactive).

Turning to `N#CCCN1CCN(S(=O)(=O)c2ccc(S(=O)(=O)NC3CC3)cc2)CC1`, the inhibition is -1.2% (inactive).

With `O=C(CN1C(=O)COc2ccccc21)Nc1ccc(F)cc1`, the inhibition was 4.3% (inactive).

`CCN(CC)S(=O)(=O)N1CCC(C(=O)NC(C)CCc2ccccc2)CC1` (stereo unspecified): the inhibition was -9.4% (inactive).

Turning to `COc1ccc(C(=O)Nc2nncs2)c(OC)c1`, the inhibition is 5.3% (inactive).

Turning to `COC(=O)Nc1ccc(S(=O)(=O)N(C)CC(F)(F)C(F)F)cc1`, the inhibition was 1% (inactive).

Consider `COc1ccc2c(CC(=O)Nc3nnc(C4CC4)s3)coc2c1`, for which the inhibition was -3.4% (inactive).

For the compound `Cc1cc(=O)oc(C)c1C(=O)NCc1ccc(F)cc1`, the inhibition is -12.6% (inactive).

Regarding `Cn1cccc1Cc1nnc(SCC(=O)NCc2ccc3c(c2)OCO3)n1CCc1ccccc1`, the inhibition was 4.8% (inactive).

On to `COc1ccc(/C(O)=C2/C(=O)C(=O)N(CC3CCCO3)C2c2ccc(OC)c(OC)c2)cc1` (stereo unspecified), for which the inhibition is 0.3% (inactive).

Take `CCn1ncc(Br)c1C(=O)Nc1cc(C)ccc1F`: the inhibition was 0.8% (inactive).

As to `Cc1cc(Nc2cccc(F)c2)n2ncnc2n1`, the inhibition was -3.6% (inactive).

For `Cc1cc(Nc2ccc(Br)cc2F)n2ncnc2n1`, the inhibition is -4.7% (inactive).

For `Cc1ccc(C)c(S(=O)(=O)n2cnc3ccccc32)c1`, the inhibition was -0.2% (inactive).

In the case of `O=C(NCCc1ccc(Cl)cc1)C1CC(=O)N(C2CCCCC2)C1` (stereo unspecified), the inhibition is -0.9% (inactive).

`Cc1cc(C)c(C#N)c(SCS(=O)c2ccc(C(C)(C)C)cc2)n1` (stereo unspecified): the inhibition was -4.1% (inactive).

Take `Cc1cc(Cl)c(S(=O)(=O)Nc2ccc3c(c2)OCCO3)cc1OCC(N)=O`: the inhibition was -7.6% (inactive).

As to `COc1ccc(Cn2nnc3c(=O)[nH]c(C4CCN(C(=O)c5ccccc5Cl)CC4)nc32)cc1`, the inhibition is -0.8% (inactive).

`CCOC(=O)C1(C(F)(F)F)N=C(N(C)C)OC(N(C)C)=N1`: the inhibition is -1.4% (inactive).

Turning to `Cc1nc(C)c(C(=O)Nc2cccc(C)c2C)o1`, the inhibition is 3% (inactive).

Take `S=C1SCN(CCN2CCOCC2)CN1Cc1ccccc1`: the inhibition was -1.1% (inactive).

For the compound `Cc1cc(C)c(C#N)c(SCc2[nH]nc3c2C(c2ccccc2)C(C#N)=C(N)O3)n1` (stereo unspecified), the inhibition was -6.4% (inactive).

For `O=C(CCN1C(=O)c2ccccc2C1=O)NCCN1CCOCC1`, the inhibition was -4.5% (inactive).

For the compound `O=C1c2ccccc2C(O)N1Cc1ccccc1` (stereo unspecified), the inhibition is -3.5% (inactive).

Take `CCOC(=O)N1CCN(C(=O)C2CC(c3ccc(F)cc3)=NO2)CC1` (stereo unspecified): the inhibition was 9.4% (inactive).

Regarding `Cn1cccc1C1(C(F)(F)F)NCCNC1=O` (stereo unspecified), the inhibition is 1.7% (inactive).

On to `CCCn1nnc2sc3c(c2c1=O)CCC(C)C3` (stereo unspecified), for which the inhibition is 0.2% (inactive).

`CCOc1ccc(Cn2nnc(C(=O)Nc3ccc(OC)cc3OC)c2N)cc1`: the inhibition is -3.7% (inactive).

In the case of `CCOc1ccc(/C(O)=C2/C(=O)C(=O)N(Cc3cccnc3)C2c2ccc(N(C)C)cc2)c(C)c1` (stereo unspecified), the inhibition is 27.7% (inactive).

Turning to `O=C(Nc1ccccc1C(=O)N1CCOCC1)C1CCC(=O)N1C1CCCC1` (stereo unspecified), the inhibition was -0.6% (inactive).

In the case of `O=C(Nc1ccccc1C(F)(F)F)c1cc(-c2ccc(O)cc2)on1`, the inhibition was -2.3% (inactive).

Take `CCCOc1ccc(C2c3c(oc4cc(C)c(C)cc4c3=O)C(=O)N2CCCN2CCOCC2)cc1` (stereo unspecified): the inhibition is 5.8% (inactive).

Turning to `COCCOC(=O)C1=C(C)NC(=O)CC1c1cc2c(cc1Br)OCO2` (stereo unspecified), the inhibition was -1.8% (inactive).

For `Cc1onc(-c2ccccc2Cl)c1C(=O)NCCn1ccc2ccccc21`, the inhibition was 5.6% (inactive).

Turning to `CCCCCCn1c(CN2CCCCC2)nc2c1c(=O)n(C)c(=O)n2C`, the inhibition is -5.5% (inactive).

As for `CCC(C(=O)Nc1ncccn1)(C(F)(F)F)C(F)(F)F`, the inhibition was -1.6% (inactive).

`CCOC(=O)c1[nH]c2c(c1C)C(=O)CC(c1ccc(N(C)C)cc1)C2` (stereo unspecified): the inhibition is 9% (inactive).

As to `CCOC(=O)N1CCN(C(=O)CSc2nnc(-c3c[nH]c4ccccc34)n2CCOC)CC1`, the inhibition was 8.4% (inactive).

For the compound `CCOC(=O)c1oc2ccccc2c1NC(=O)c1cccs1`, the inhibition was -2.1% (inactive).

With `O=C(OCc1ccccc1F)c1ccc2c(c1)OCCO2`, the inhibition was 3.6% (inactive).

Take `O=C(O)Cc1ccc(-c2ccccc2)cc1`: the inhibition is 3.8% (inactive).

For `CSc1ccc(NC(=O)N2CC(C)OC(C)C2)cc1` (stereo unspecified), the inhibition was -6.4% (inactive).

In the case of `N#CCCN1CCN(S(=O)(=O)c2ccc(S(=O)(=O)N3CCCC3)cc2)CC1`, the inhibition was -3.3% (inactive).

As for `Cc1cc(=O)n(C)c(=O)n1CCCNc1ccccc1`, the inhibition is -1.3% (inactive).

Consider `CCCC(NC(=O)c1ccccc1)c1nc2ccccc2n1Cc1ccc(C(=O)OC)o1` (stereo unspecified), for which the inhibition is 24.2% (inactive).

Broadly, the inhibition is the drop in the measured response relative to a control, in per cent.
